# Assay results as given in PubChem BioAssay (NCI).
# “And” between values parts separate entries of the source, which are not always exact repeats. Equal entries are not always repeated. This is part of a sample that, as a whole, favours compounds with a hit. Of some 83,000 tested, about 20% had one in any assay.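 Assay: single dose, 48 h. Readout: percent growth (0 = no net growth; negative = cell death). Active: <10.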 The source made the active and inactive calls.
# Columns and labels:
# Assay in all cases: NCI-60 one-dose screen, 48 h (100 = growth as untreated, 0 = no growth, -100 = all killed)
# Settings in all cases: 10 µM unless noted
# HCT-15 colon = tested on: HCT-15 colon
# HT29 colon = tested on: HT29 colon
# SNB-75 CNS = tested on: SNB-75 CNS
# SNB-19 CNS = tested on: SNB-19 CNS
# U251 CNS = tested on: U251 CNS
# PC-3 prostate = tested on: PC-3 prostate
# SK-MEL-5 melanoma = tested on: SK-MEL-5 melanoma
# UACC-62 melanoma = tested on: UACC-62 melanoma
# LOX IMVI melanoma = tested on: LOX IMVI melanoma
# SK-MEL-28 melanoma = tested on: SK-MEL-28 melanoma
# SK-MEL-2 melanoma = tested on: SK-MEL-2 melanoma
# EKVX NSCLC = tested on: EKVX NSCLC
# SN12C renal = tested on: SN12C renal
# UO-31 renal = tested on: UO-31 renal
# TK-10 renal = tested on: TK-10 renal
# ACHN renal = tested on: ACHN renal
# CAKI-1 renal = tested on: CAKI-1 renal
# A498 renal = tested on: A498 renal
# CCRF-CEM leukemia = tested on: CCRF-CEM leukemia
# MOLT-4 leukemia = tested on: MOLT-4 leukemia
Structure (SMILES),growth (HCT-15 colon),growth (HT29 colon),growth (SNB-75 CNS),growth (SNB-19 CNS),growth (U251 CNS),growth (PC-3 prostate),growth (SK-MEL-5 melanoma),growth (UACC-62 melanoma),growth (LOX IMVI melanoma),growth (SK-MEL-28 melanoma),growth (SK-MEL-2 melanoma),growth (EKVX NSCLC),growth (SN12C renal),growth (UO-31 renal),growth (TK-10 renal),growth (ACHN renal),growth (CAKI-1 renal),growth (A498 renal),growth (CCRF-CEM leukemia),growth (MOLT-4 leukemia)
c1ccc(Cc2cccc[n+]2C(c2ccccc2)c2ccccc2)cc1,93.1% (inactive),31.8% (inactive),50.8% (inactive),58.1% (inactive),42.5% (inactive),35.8% (inactive),14.5% (inactive),37.7% (inactive),58.2% (inactive),41.6% (inactive),11.6% (inactive),30% (inactive),71.5% (inactive),82.7% (inactive),62.9% (inactive),94.7% (inactive),94.4% (inactive),90.1% (inactive),48.6% (inactive),59.3% (inactive)
NC1=CC(=O)c2cccnc2C1=O,19.9% (inactive),54.8% (inactive),-81.2% (active),6.26% (active),-82% (active),15.4% (inactive),-97.8% (active),-90.5% (active),-74.3% (active),-73.7% (active),-46.6% (active),-20.8% (active),-85.2% (active),-98.2% (active),94.3% (inactive),5.89% (active),-69.4% (active),81.9% (inactive),-24.3% (active),-46.4% (active)
COc1cc(/C=C/C(=O)c2ccc(NC(=O)CSc3nnc(-c4cc(-c5ccccc5)nc5ccccc45)n3-c3ccccc3)cc2)cc(OC)c1OC,65.9% (inactive),54.7% (inactive),104% (inactive),95.1% (inactive),94% (inactive),81.6% (inactive),87% (inactive),71.9% (inactive),89.4% (inactive),101% (inactive),100% (inactive),84.9% (inactive),83.8% (inactive),87.7% (inactive),109% (inactive),78.6% (inactive),72.4% (inactive),87.8% (inactive),84.2% (inactive),52.7% (inactive)
O=C(Nc1ncc(Cc2cccc(C(F)(F)F)c2)s1)c1ccc(-n2cnnn2)cc1,38.7% (inactive),62% (inactive),83.4% (inactive),59.7% (inactive),64.4% (inactive),54.1% (inactive),37.8% (inactive),19.8% (inactive),46.6% (inactive),52.7% (inactive),89.4% (inactive),40.2% (inactive),79.9% (inactive),48.3% (inactive),50.4% (inactive),32% (inactive),30.1% (inactive),54.7% (inactive),55.3% (inactive),39.4% (inactive)
CC12OC(CC(O)C1O)n1c3ccccc3c3c4c(c5c6ccccc6n2c5c31)C(=O)N(CCN1CCOCC1)C4=O (stereo not given),9.81% (active),2.31% (active),-5.19% (active),8.99% (active),3.67% (active),7.32% (active),-44.5% (active),-52% (active),-61.1% (active),34.6% (inactive),12.6% (inactive),32% (inactive),10.3% (inactive),-9.86% (active),-11.1% (active),-59.7% (active),2.22% (active),-15.3% (active),16.4% (inactive),3.59% (active)
CCN1CCN(CC(=O)Nc2nc3ccc(NCc4ccc(C)cc4)cc3s2)CC1,1.79% (active),14.5% (inactive),91.6% (inactive),81.6% (inactive),60.2% (inactive),56% (inactive),40.7% (inactive),-57.1% (active),-42.4% (active),53.4% (inactive),75.8% (inactive),72.6% (inactive),63.3% (inactive),61.6% (inactive),93.6% (inactive),85.6% (inactive),50.7% (inactive),94% (inactive),55.8% (inactive),50.5% (inactive)
COc1ccc(-c2ccc(-c3ccc(C(=N)N)cn3)o2)cc1Cl,18.7% (inactive),4.81% (active),89.3% (inactive),40% (inactive),0.889% (active),46.1% (inactive),12% (inactive),86.5% (inactive),-71% (active),70.1% (inactive),83.1% (inactive),70.4% (inactive),44.5% (inactive),52.4% (inactive),94.4% (inactive),17.3% (inactive),40.2% (inactive),80.5% (inactive),-4.6% (active),10.7% (inactive)
CCOC(=O)C1=C(C)NC(=O)NC1c1c(Cl)n(-c2ccccc2)c2ccccc12 (stereo not given),85.8% (inactive),80.7% (inactive),84.8% (inactive),83.9% (inactive),89.2% (inactive),56.7% (inactive),75.4% (inactive),68.4% (inactive),89.3% (inactive),94.1% (inactive),102% (inactive),96.8% (inactive),92.7% (inactive),54.2% (inactive),98.9% (inactive),85.1% (inactive),70.7% (inactive),78.2% (inactive),3.16% (active),78.8% (inactive)
COC(=O)/C=C1/SC(N2N=C(c3cccs3)CC2c2ccc(F)cc2)=NC1=O (stereo not given),-9.66% (active),13.3% (inactive),48% (inactive),76.4% (inactive),22.1% (inactive),64.5% (inactive),54.1% (inactive),56.8% (inactive),-46.5% (active),43.8% (inactive),80.9% (inactive),94% (inactive),56% (inactive),52.6% (inactive),78.5% (inactive),74.4% (inactive),77% (inactive),80.5% (inactive),8.74% (active),-3.67% (active)
COc1cc2ncnc(Nc3ccc(F)c(Cl)c3)c2cc1OCC(=O)N1CCCCC1,86.1% (inactive),77.1% (inactive),87.7% (inactive),91.8% (inactive),96.9% (inactive),84.6% (inactive),90.4% (inactive),91.7% (inactive),87.4% (inactive),99.2% (inactive),88.1% (inactive),63.5% (inactive),76.4% (inactive),43.5% (inactive),23.9% (inactive),32.2% (inactive),44.5% (inactive),43.5% (inactive),94.2% (inactive),73.8% (inactive)
CCN(CC)CCOc1ccc(/C(=C(\Cl)c2ccccc2)c2ccccc2)cc1,-1.24% (active) and 0.736% (active),-46.7% (active) and 7.7% (active),27.2% (inactive) and 31.5% (inactive),52.4% (inactive) and 86.6% (inactive),23.1% (inactive) and 72.8% (inactive),49.1% (inactive) and 91.3% (inactive),-97.4% (active) and -99.3% (active),-54.2% (active) and 9.63% (active),-42.7% (active) and 85.4% (inactive),-28% (active) and -41.1% (active),7.89% (active),47.7% (inactive) and 87.7% (inactive),54.8% (inactive) and 75.6% (inactive),24% (inactive) and 66.4% (inactive),111% (inactive),52.8% (inactive) and 81.3% (inactive),41.3% (inactive) and 69.9% (inactive),77.1% (inactive),28% (inactive) and 89% (inactive),36.8% (inactive) and 91.6% (inactive)
CN1CCN(c2ccc(Nc3ncc(C(N)=O)c(NCCCNC(=O)C4CCC4)n3)cc2)CC1,111% (inactive),44.4% (inactive),67.7% (inactive),63.9% (inactive),67% (inactive),77.6% (inactive),92.3% (inactive),108% (inactive),64.8% (inactive),103% (inactive),71.3% (inactive),99.2% (inactive),36.3% (inactive),40.1% (inactive),39.8% (inactive),61.8% (inactive),35.1% (inactive),137% (inactive),14.2% (inactive),18% (inactive)
CC(C)=CCc1cc(O)c(O)c2oc3cc(O)cc(O)c3c(=O)c12,22.3% (inactive),91.7% (inactive),60.2% (inactive),52.6% (inactive),41% (inactive),68.8% (inactive),56.1% (inactive),54% (inactive),32.6% (inactive),84.4% (inactive),97.3% (inactive),78.2% (inactive),58.4% (inactive),45.9% (inactive),46.7% (inactive),41.5% (inactive),36.7% (inactive),101% (inactive),29.5% (inactive),31.9% (inactive)
